MITF act = MITF TRPM1 promoter activation in melanoma cells. SK-MEL-5 TRPM1-promoter luciferase, 24 h; % of positive control, neutral wells = 0. activation, % at 12.5 µM. 0.75% of 300,000 active;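 active = mean activation of at least 80% with every replicate also reaching 80%; inconclusive = mean reaches 80% but some replicate falls short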;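 also: 0% = neutral control wells and 100% = parthenolide positive control wells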
Statin myotox sup = protects C2C12 myotubes from simvastatin toxicity; ATP luminescence, 48 h; scaled: DMSO 0, geranylgeraniol control 100; rescue of ATP level, % at 7.49 µM; 0.78% of 330,000 active; AID 602340;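 active = mean ATP rescue above about 67%, or every replicate alone reaching that limit, limit read from the data, passing the limit was not always enough; inconclusive = no clear call, values can overlap the other calls; inactive = mean under the limit and some replicate under it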;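 also: myotubes were challenged with 10 µM simvastatin during compound exposure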
esBAF inh = blocks esBAF chromatin remodeling in mouse ES cells | Bmi1-luciferase knock-in reporter, 24 h; 100% = twice the neutral-well signal | reporter increase, % at 12.5 µM | 2% of 350,000 active | AID 602393; in the data active = activation above about 40%; inconclusive = no clear call, values can overlap the other calls;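 also: 0% = median of the plate's neutral control wells and 100% = double that signal; a rise in the Bmi1 reporter signal indicates esBAF inhibition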
Wnt bcat act = Wnt/beta-catenin pathway activation | Wnt/beta-catenin reporter cell assay, activator, plate reader | activation, % at 9.35 µM | 1.2% of 300,000 active | AID 743398; in the data active = activation above about 30%, passing the limit was not always enough; inconclusive = no clear call, values can overlap the other calls;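 also: 0% = neutral control wells and 100% = positive control wells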
The depositor's hits bear a star; ? = inconclusive; / = no result shown. A selection: hits, their analogues and other compounds. The true share with any hit is near 3%.

SMILES	MITF act	Statin myotox sup	esBAF inh	Wnt bcat act
CC(=O)N1N=C(c2ccc(C)cc2)CC1c1ccco1 (centres undefined)	48.2	1.8	23.4	6.9
COc1ccc(Cc2c(-c3ccccc3)nc3ccc(C)cn23)c(C)c1	/	/	/	7.4
COc1ccc2cc(C3=CCCCC3)ncc2c1	30.9	0.4	8.3	42.4*
Cc1ccc(NC(=O)CN2CCCC2c2cccn2C)c(Br)c1 (centres undefined)	108.7*	-5.0	16.3	10.4
Cc1cc(NC(=O)c2ccco2)ncc1NC(=O)Cc1ccccc1	58.7	5.5	45.0*	/
Cc1ccc(C(=O)NCCc2ccccc2)cc1S(=O)(=O)N1CCOCC1	70.7	-5.7	68.1*	26.5
CCOc1ccc(C(=O)Nc2ncn[nH]2)cc1	/	20.1	2.7	-0.9
CCOC(=O)C1=C(C)NC(=O)C(C(N)=O)C1c1ccccc1 (centres undefined)	-4.5	111.1*	-3.1	-1.0
COc1ccc(-c2coc3cc(OC)cc(OC)c3c2=O)cc1	61.3	1.3	63.0*	0.7
O=C(Nc1cccc2ccccc12)c1ccccc1	54.6	-12.5	51.4*	17.1
CC(=O)c1c(C)[nH]c(C(=O)COC(=O)COc2ccccc2F)c1C	-0.6	3.5	-6.4	-1.3
CCC(=O)N[C@H]1C=C[C@@H](CC(=O)NCCN2CCCCC2)O[C@H]1CO	/	-5.2	1.0	/
Cc1nc2ccc(C(=O)OCc3ccccc3Br)cc2nc1C	71.2	11.6	102.2*	0.0
CC1CCCC(NC(=O)c2ccc3c(c2)OCCO3)C1C (centres undefined)	70.6	-24.4	?	34.8*
O=C(COc1ccccc1Cl)Nc1ccccc1C(=O)N1CCCCC1	42.7	5.0	60.8*	-0.5
N#C/C(=N/Nc1ccc([N+](=O)[O-])cc1)C(=N)N1CCCCC1	101.3*	/	/	/
Cc1ccc(C(=O)N/C(N)=N/c2nc3ccccc3o2)cc1	51.4	-28.0	43.5*	/
COc1cccc(-c2cccc(-c3nc(C(=O)N(C)C)cc4c3[C@H](CCO)N([S@@](=O)C(C)(C)C)C4)c2)c1	/	6.7	-7.1	/
C[C@@H]1CCCCO[C@@H](CN(C)S(=O)(=O)c2cccs2)[C@H](C)CN([C@@H](C)CO)C(=O)c2cc(NC(=O)c3ccccc3)ccc2O1	/	/	-2.5	/
Cc1noc(C)c1S(=O)(=O)Nc1ccc2c(c1)C(=O)N([C@H](C)CO)C[C@@H](C)[C@@H](CN(C)S(=O)(=O)c1ccccc1)O2	/	-4.1	-4.2	/
COc1ccc(CNc2oc(-c3ccccc3)nc2C#N)cc1	5.1	36.9	-0.2	5.8
Cc1ccc(C(=O)O/N=C/c2c(C(F)(F)F)nn(C)c2Sc2ccc(Cl)cc2)cc1	8.4	116.3*	9.6	/
CN1C[C@@H]2[C@H](c3ccccc31)[C@@H](CO)N2C(=O)C1CCCC1	/	15.7	-1.1	/
Cc1cc(NC(=O)c2cc(C)on2)no1	-0.1	33.1	1.5	/
Cc1noc(C)c1NC(=O)N(C)C[C@@H]1OCCCC[C@@H](C)Oc2ccc(NC(=O)Nc3ccc(F)cc3)cc2C(=O)N([C@@H](C)CO)C[C@H]1C	/	/	4.6	/
SMILES	MITF act	Statin myotox sup	esBAF inh	Wnt bcat act
Cc1cc(=O)oc2cc(OCc3c(F)cccc3Cl)ccc12	/	/	/	42.1*
O=C(Nc1ccc(NC(=O)c2ccccc2Cl)nc1)c1ccco1	55.2	-8.7	54.1*	8.8
CC(C#Cc1ccc2c(c1)COc1c3ccccc3nn1-2)OC(C)(C)C (centres undefined)	95.2*	-51.3	103.6*	15.4
C[C@H](CO)N1C[C@H](C)[C@H](CN(C)S(=O)(=O)c2cn(C)cn2)Oc2ccc(NC(=O)CCN3CCOCC3)cc2CC1=O	/	18.1	-0.2	/
C[C@@H]1CN([C@H](C)CO)C(=O)c2cc(NC(=O)Nc3ccccc3)ccc2O[C@@H](C)CCCCO[C@H]1CN(C)C	/	13.7	-2.1	/
Cc1ccccc1-c1cc(-c2ccccc2O)n[nH]1	26.1	-10.2	-28.7	54.6*
CCO/C(C)=N/Oc1cnc2ccccc2c1	/	-9.8	65.8*	4.2
COc1ccc(OC)c(/C=C/C(=O)Nc2ccc(OC)nc2)c1	14.3	/	/	0.1
O=C(NCC[C@H]1CC[C@H](NS(=O)(=O)c2ccc(Cl)cc2)[C@H](CO)O1)c1ccc2c(c1)OCO2	/	12.4	0.3	/
Cc1nc(Nc2ccccc2)sc1C(=O)c1ccccc1	/	/	/	42.3*
O=C(CN(Cc1ccccc1C(F)(F)F)C(=O)CNC(=O)c1ccco1)NC1CCCC1	-6.0	112.6*	-1.7	-9.8
Cc1ccccc1-c1ccc2c(c1)O[C@H](CN(C)Cc1ccncc1)[C@@H](C)CN([C@H](C)CO)S2(=O)=O	/	-114.9	-3.1	/
O=C(Nc1ccc2c(c1)OCCO2)c1ccccc1Cl	/	-13.0	-10.0	40.1*
Cc1ccc(S(=O)(=O)N(C)C[C@@H]2OCCCC[C@@H](C)Oc3ccc(NC(=O)NC4CCCCC4)cc3C(=O)N([C@@H](C)CO)C[C@@H]2C)cc1	/	/	12.5	/

Screening results (PubChem)
